Results filed as inconclusive are left out. Active and inactive are the calls of the source. The call rests on the fitted dose curve; in most records, active means well fitted curve in the direction sought with a large enough effect; inconclusive means small, poorly fitted or top-dose-only effect, or another doubt; inactive means no such curve, though single readings can be large; an effect the other way counts as inactive or inconclusive.
What was measured:
[1] = qHTS of pediatric cancer cell lines to identify multiple opportunities for drug repurposing: Primary screen for TC32 cells (AID 1347089); further: nearly all actives have a fitted effect of over 60% in size; further: potency means the concentration at half of the fitted maximal effect; on activity change, negative = cytotoxic: on the % scale 0 is the no-effect control and ±100 the full control effect
Method in brief: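 Luminescent ATP read-out (CellTiter-Glo) of metabolically active TC32 cells after 48 h exposure. Concentration-response curves came from 11-point (MIPE, 0.78 nM–46 µM) or 8-point (NPC, 0.59 nM–46 µM) primary titrations; follow-up used 11 points.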

[2] = qHTS of pediatric cancer cell lines to identify multiple opportunities for drug repurposing: Primary screen for SJ-GBM2 cells (AID 1347091); further: potency means the concentration at half of the fitted maximal effect;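 on activity change, negative = cytotoxic: plate controls were DMSO neutral control for no effect and bortezomib for full effect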
Method in brief: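 Viability measured as metabolically active cells via CellTiter-Glo luminescence following 48 hours of compound exposure, 11-point dilutions in confirmatory testing. 500-1,000 cells/well plated 5 hours before dosing; controls were DMSO and 2.3 µM bortezomib.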

[3] = qHTS of pediatric cancer cell lines to identify multiple opportunities for drug repurposing: Primary screen for A673 cells (AID 1347092); further: nearly all actives have a fitted effect of over 45% in size; further: potency means the concentration at half of the fitted maximal effect; on activity change, negative = cytotoxic: on the % scale 0 is the no-effect control and ±100 the full control effect
Method in brief: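 Cell viability of A673 measured by CellTiter-Glo ATP luminescence after 48 hours compound exposure. Dilution series spanned 0.78 nM to 46 µM (MIPE, 11-point) or 0.59 nM to 46 µM (NPC, 8-point); bortezomib 2.3 uM positive control.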

[4] = qHTS of pediatric cancer cell lines to identify multiple opportunities for drug repurposing: Primary screen for BT-37 cells (AID 1347094); further: potency means the concentration at half of the fitted maximal effect;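 on activity change, negative = cytotoxic: series mostly up to about 57 µM; plate controls were DMSO for no effect and bortezomib for full effect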
Method in brief: (§1)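 Cells seeded at 500-1,000 cells/well in growth media, rested 5 hours at 37 degrees C, 5% CO2, then dosed; MIPE compounds at 11-point (from 0.78 nM) and NPC at 8-point (from 0.59 nM) final concentrations. Viability by CellTiter-Glo luminescence after 48 hours.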

[5] = qHTS of pediatric cancer cell lines to identify multiple opportunities for drug repurposing: Primary screen for NB-EBc1 cells (AID 1347095); further: potency means the concentration at half of the fitted maximal effect;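 on activity change, negative = cytotoxic: plate controls were DMSO neutral control for no effect and bortezomib for full effect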
Method in brief: as §1

[6] = qHTS of pediatric cancer cell lines to identify multiple opportunities for drug repurposing: Primary screen for U-2 OS cells (AID 1347096);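 further: plate controls were DMSO wells for no effect and bortezomib positive control wells for full effect; nearly all actives have a fitted effect of over 50% in size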
Method in brief: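 Viability after 48 h compound treatment at 37C, 500-1,000 cells/well, read as ATP luminescence with CellTiter-Glo. Primary screens used 11-point (MIPE, 0.78 nM-46 µM) or 8-point (NPC, 0.59 nM-46 µM) final concentrations; follow-up screens used 11-point dilutions.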

[7] = qHTS of pediatric cancer cell lines to identify multiple opportunities for drug repurposing: Primary screen for SK-N-MC cells (AID 1347093); further: potency means the concentration at half of the fitted maximal effect;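 on activity change, negative = cytotoxic: series mostly up to about 46 µM; plate controls were DMSO neutral control for no effect and bortezomib for full effect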
Method in brief: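 Metabolically active cells were quantified by ATP-dependent luminescence (CellTiter-Glo, 15 min at room temperature) following 48 h treatment. Cells had been plated at 500-1,000 per well and settled for 5 h beforehand.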

[8] = qHTS of pediatric cancer cell lines to identify multiple opportunities for drug repurposing: Primary screen for Saos-2 cells (AID 1347097); further: nearly all actives have a fitted effect of over 40% in size; further: potency means the concentration at half of the fitted maximal effect; on activity change, negative = cytotoxic: on the % scale 0 is the no-effect control and ±100 the full control effect
Method in brief: as §1

[9] = qHTS of pediatric cancer cell lines to identify multiple opportunities for drug repurposing: Primary screen for SK-N-SH cells (AID 1347098); further: nearly all actives have a fitted effect of over 65% in size; further: potency means the concentration at half of the fitted maximal effect;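 on activity change, negative = cytotoxic: DMSO served as neutral control and bortezomib at 2.3 µM as positive control; on the % scale 0 is the no-effect control and ±100 the full control effect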
Method in brief: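 Cells (500-1,000/well) rested 5 h, then received compounds for 48 h; metabolically active cells were measured by CellTiter-Glo luminescence. Final concentrations spanned up to 46 µM (MIPE, 11-point) or 0.59 nM-46 µM (NPC, 8-point) in primary screens, 11-point in follow-ups.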

CNc1nc(Nc2ccc(C(=O)N3CCOCC3)cc2OC)ncc1Cl
inactive: Potency [1] | Potency [2] | Potency [3] | Potency [4] | Potency [5] | Potency [6]

O=C(O)CCC=CCC[C@@H]1[C@H](N2CCCCC2)[C@@H](O)C[C@@H]1OCc1ccc(-c2ccccc2)cc1
inactive: Potency [1] | Potency [2] | Potency [4] | Potency [6] | Potency [8]
active: Potency [7] 26.4 µM

Cc1cc(-c2ncc(CC(=O)Nc3ccc(-c4cnccn4)cn3)cc2C)ccn1
active: Potency [7] 16.6 µM
inactive: Potency [1] | Potency [2] | Potency [6]

COc1c(C)c2c(c(O)c1CC=C(C)CCC(=O)OCCN1CCOCC1)C(=O)OC2
inactive: Potency [2] | Potency [8]
active: Potency [1] 4.66 µM | Potency [7] 1.18 µM | Potency [4] 1.53 µM | Potency [5] 0.59 µM

Oc1ccc(C=Cc2cc(O)cc(O)c2)cc1
inactive: Potency [1] | Potency [6]
active: Potency [2] 18.7 µM | Potency [7] 11.8 µM | Potency [4] 21.7 µM | Potency [8] 29.6 µM

CCCCc1ccc(NS(=O)(=O)c2ccc(C)c(C(=O)N3CCN(c4cccc(C)c4C)CC3)c2)cc1
active: Potency [2] 20.9 µM | Potency [7] 23.5 µM
inactive: Potency [1] | Potency [6]

CCC[C@H](Nc1nc(-c2ccc(NC(=O)NCC)c(OC)c2)ncc1C)c1cccnc1
active: Potency [1] 0.093 µM | Potency [2] 0.0105 µM | Potency [7] 0.0118 µM | Potency [4] 0.0137 µM | Potency [5] 0.0066 µM

CC=C(C(=CC)c1ccc(O)cc1)c1ccc(O)cc1
inactive: Potency [1] | Potency [6]
active: Potency [2] 20.9 µM | Potency [3] 23.5 µM | Potency [7] 11.8 µM | Potency [8] 18.7 µM

CCCCC[C@H](O)C=C[C@H]1[C@H](O)CC(=O)[C@H]1CCCCCCC(=O)O
inactive: Potency [1] | Potency [2] | Potency [7] | Potency [4] | Potency [8] | Potency [9]

OC1CCC(Nc2ncc3nc(Nc4c(F)cc(F)cc4F)n([C@@H]4CCOC4)c3n2)CC1 (stereo partly specified)
inactive: Potency [1] | Potency [9]
active: Potency [2] 9.35 µM | Potency [3] 9.35 µM | Potency [5] 5.26 µM

CC1(C)C(N(O)C(=O)Nc2ccc(Cl)cc2)N(c2ccc(Cl)cc2)C(=O)N1CC(=O)NN=CC=Cc1ccc([N+](=O)[O-])o1 (stereo unspecified)
active: Potency [2] 18.7 µM | Potency [3] 23.5 µM
inactive: Potency [1] | Potency [6]

C=CC[N+]1([C@H]2C[C@H]3[C@@H]4CC[C@H]5C[C@H](O)[C@@H](N6CCOCC6)C[C@]5(C)[C@@H]4CC[C@]3(C)[C@H]2OC(C)=O)CCCC1
inactive: Potency [1] | Potency [2] | Potency [7] | Potency [4] | Potency [5] | Potency [6] | Potency [8] | Potency [9]

NS(=O)(=O)c1ccc(Nc2nc(OCC3CCCCC3)c3[nH]cnc3n2)cc1
inactive: Potency [1]
active: Potency [2] 26.4 µM | Potency [3] 23.5 µM | Potency [7] 6.62 µM | Potency [8] 16.6 µM

Cn1c(=O)c(-c2c(Cl)cccc2Cl)cc2cnc(Nc3cccc(C(=O)O)c3)nc21
active: Potency [2] 0.526 µM | Potency [7] 0.0935 µM | Potency [5] 1.32 µM | Potency [8] 0.743 µM
inactive: Potency [1] | Potency [4] | Potency [9]

CNc1nc(-c2ccc3c(N)n[nH]c3c2)cc(N2C[C@@H](C(=O)NC3CCCCC3)CC[C@@H]2C)n1
inactive: Potency [1]
active: Potency [2] 23.5 µM | Potency [7] 4.18 µM

CN[C@H]1[C@@H](O[C@@H]2[C@H](O[C@@H]3[C@@H](O)[C@@H](O)[C@@H](N=C(N)N)[C@@H](O)[C@@H]3N=C(N)N)O[C@H](C)[C@@]2(O)C=O)O[C@@H](CO)[C@@H](O)[C@H]1O
inactive: activity change, negative = cytotoxic [1] 6.69% [at 9.17 µM] | activity change, negative = cytotoxic [2] 13.3% [at 9.22 µM] | activity change, negative = cytotoxic [7] -4.87% [at 9.22 µM] | activity change, negative = cytotoxic [4] 3.99% [at 11.5 µM] | activity change, negative = cytotoxic [5] 7.3% [at 9.22 µM] | activity change, negative = cytotoxic [6] 13% [at 9.22 µM] | activity change, negative = cytotoxic [9] 18.9% [at 11.4 µM]

C=C1c2cccc(O)c2C(O)=C2C(=O)[C@@]3(O)C(O)=C(C(N)=O)C(=O)[C@@H](N(C)C)[C@@H]3[C@@H](O)[C@H]12
active: Potency [3] 23.5 µM
inactive: Potency [1] | Potency [2] | Potency [5] | Potency [6]

CN1CC(=O)NC1=NC(=O)Nc1cccc(Cl)c1
active: Potency [9] 8.57 µM
inactive: Potency [1] | Potency [2] | Potency [3] | Potency [4] | Potency [6]

O=C(c1ccc(C(=O)N2CCC(N3CCCC3)CC2)c(Nc2ccccc2)c1)N1CCC(N2CCCC2)CC1
inactive: Potency [1] | Potency [2] | Potency [3] | Potency [4] | Potency [5] | Potency [6] | Potency [8] | Potency [9]

C[C@@H](N)c1ccc(C(=O)Nc2ccnc3[nH]ccc23)cc1
active: Potency [2] 11.8 µM | Potency [3] 9.35 µM | Potency [7] 26.4 µM | Potency [8] 14.8 µM | Potency [9] 21.5 µM
inactive: Potency [1]

Cn1cnc(-c2cc3nccc(Oc4ccc(NC(=S)NC(=O)Cc5ccccc5)cc4F)c3s2)c1
active: Potency [2] 0.0469 µM | Potency [3] 29.6 µM | Potency [8] 16.6 µM | Potency [9] 21.5 µM
inactive: Potency [1]

COc1ccc(-c2cc3nccn3c(Nc3ncccc3C(N)=O)n2)cc1OC
inactive: Potency [1]
active: Potency [2] 1.18 µM | Potency [7] 1.66 µM | Potency [5] 2.64 µM | Potency [8] 1.05 µM

OC[C@H]1O[C@@H](Oc2ccc(O)cc2)[C@H](O)[C@@H](O)[C@H]1O
active: Potency [7] 13.2 µM
inactive: Potency [1] | Potency [2] | Potency [4] | Potency [5] | Potency [6] | Potency [8] | Potency [9]
